# About 83,000 compounds went through this panel and 20% of them were active in at least one assay; those are over-represented in the sample as a whole.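 48-hour exposure, single concentration, 96-well plates; percent growth endpoint where 0 means no net growth. Active: below 10.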 A number with no mark means an inactive call. Active and inactive are the calls of the source.
# Tested on: MDA-MB-231 breast
# Assay: NCI-60 one-dose screen, 48 h (100 = growth as untreated, 0 = no growth, -100 = all killed)
# Details: 10 µM
row,Compound,growth
1,O=C(NO)c1ccc(Cn2ccc3c(Nc4ccccc4)ncnc32)cc1,-30.6% (active)
2,N#Cc1ccc(-c2nn(-c3ccc(C(=O)O)cc3)cc2CNc2cccc(Br)c2)cc1,89.4%
3,O=C(c1ccc(Cl)cc1)C1[C@H](c2ccccc2Br)[C@@H](c2ccccc2)NC12C(=O)Nc1ccccc12 (some centres not stated),8.15% (active)
4,CC1(C)CC[C@]2(C(=O)Nc3ccccc3)CC[C@]3(C)C(=CC[C@@H]4[C@@]5(C)CC[C@H](N)C(C)(C)[C@@H]5CC[C@]43C)[C@H]2C1,71.7%
5,CC(=C(c1ccc(OCCCN(C)C)cc1)c1ccc(OCCCN(C)C)cc1)c1ccccc1,-99.6% (active)
6,Cc1ccc(/C=C/C(=O)c2ccc(S(=O)(=O)NCCNc3nc(Nc4ccc(F)cc4)nc(N(C)C)n3)cc2)cc1,38.6%
7,COc1ccc(C(=O)Nc2sc3c(c2C#N)CCC(=O)C3)cc1C(F)(F)F,-50.8% (active)
8,Cc1ccc(-c2cc(C(=O)N=Nc3c(O)[nH]c4ccccc34)c3ccccc3n2)cc1,2.78% (active)
9,C#Cc1ccc(S(=O)(=O)Nc2cccc(-c3csc(NC(C)=O)n3)c2)cc1,84.5%
10,CC(C)C1=C[C@@]23CC[C@@H]4[C@](C)(CCC[C@]4(C)C(=O)NCc4ccccc4)[C@H]2C[C@@H]1[C@H]1C(=O)CCC(=O)[C@H]13,86.5%
11,COc1ccc(C(=O)NC(=S)N2CCN(c3ncnc4c3cnn4-c3ccccc3)CC2)cc1,80.2%
12,C[C@H]1[C@H](C)CC[C@]2(COC(=O)CCC(=O)NCC#CCN3CCNCC3)CC[C@]3(C)C(=CC[C@@H]4[C@@]5(C)CCCNC(C)(C)[C@@H]5CC[C@]43C)[C@H]12,43.4%
13,CC[C@@]1(O)C(=O)OCc2c1cc1n(c2=O)Cc2c-1nc1cc(F)c(C)c3c1c2[C@@H](N)CC3,10.8%
14,Cc1ccc(CNC(=O)Cc2ccc3c(c2)CN(C2CCC(=O)NC2=O)C3=O)cc1 (configuration not stated),-36.7% (active)
15,CONC[C@]1(C)C=C2C(=O)[C@](C)(O)C3(CC3)C(C)=C2[C@H]1O,-33.5% (active)
16,CC1(C)CC[C@]2(C(=O)N3CCOCC3)CC[C@]3(C)C(=CC[C@@H]4[C@@]5(C)CC[C@H](NCO)C(C)(C)[C@@H]5CC[C@]43C)[C@H]2C1,-97.6% (active)

row,Compound,growth
1,NS(=O)(=O)c1ccc(N=Nc2c(O)n(CC(=O)Nc3ccccc3Br)c3ccccc23)cc1,11.2%
2,CNC(=O)c1cccc(N2CCc3c2ccc(NC(=O)Nc2ccc(N4CCN(C)CC4)c(C(F)(F)F)c2)c3F)c1,-94.8% (active)
3,O=C(NCCCCC(c1ccc(F)cc1)c1ccc(F)cc1)NCCCc1cccnc1,44.8%
4,CC(=O)Nc1ccc(-c2cn(-c3cccc(C(=O)Nc4ccc(Cl)c(C(F)(F)F)c4)c3)nn2)cn1,-87% (active)
5,CCCS(=O)(=O)c1oc(-c2ccc(F)cc2)nc1S(=O)(=O)c1ccc(F)cc1,-91.9% (active)
6,O=C(Cn1nc(-c2ccccc2)ccc1=O)NN1C(=O)c2ccccc2C1=O,100%
7,CC(=O)NCC1=C(C)C=C2C(=O)[C@](C)(O)C3(CC3)C(C)=C21,-61.5% (active)
8,CCN1CCN(Cc2ccc(C(=O)Nc3cccc(-c4cn(-c5ccc6oc(=O)ccc6c5)nn4)c3)cc2C(F)(F)F)CC1,-100% (active)
9,CCOP(=O)(OCC)O[C@H]1CCC(=O)[C@@H]2[C@H]1[C@H]1C[C@@H]3[C@@]4(C)CCCC(C)(C(=O)OC)[C@@H]4CC[C@@]23C=C1C(C)C (some centres not stated),67%
10,O=C1Nc2ccc(F)cc2/C1=C/c1cccc(OCc2ccccn2)c1,30.7%
11,CC1=N/C(=C\c2ccc(N(C)C)cc2)C(=O)N1CCc1ccc(S(N)(=O)=O)cc1,96.4%
12,O=C(Nc1ccc(I)cc1F)c1cc(-c2ccc(F)cc2F)ccc1O,-1.69% (active)
13,C/C(=N\NC(N)=S)c1ccc(Nc2nc(SC(C)C)nc(-c3ccccc3)c2C#N)cc1,40.5%
14,COc1ccc2c(c1)N=C(C(=O)O)/C2=C/c1sc(Nc2ccc(O)cc2)nc1O,63.7%
15,COc1cc(-c2nc3cc(Cl)c(Cl)cc3[nH]2)ccc1OCc1nnc(-c2ccc(Br)cc2)o1,-38.9% (active)
16,Cc1ccc(NC(=O)c2ccc(-n3c(=O)[nH]c4ccccc4c3=O)cc2)cc1,64.6%

# Reference: PubChem BioAssay (NCI)
